Experimental data published in PubChem BioAssay (Tox21).
Records with an inconclusive call do not appear. Active and inactive are the calls of the source. Unless noted, the call rests on the fitted dose curve; in most records, active means well fitted curve in the direction sought with a large enough effect in the repeat runs; inconclusive means weak or mixed curves; inactive means no such curve, though single readings can be large; an effect the other way counts as inactive or inconclusive.

Legend:
[1] = qHTS assay to identify small molecule agonists of the sonic hedgehog signaling (Shh) pathway (AID 1259368; calls by dose curve; further: series mostly up to about 92 µM; nearly all actives have a fitted effect of over 15% in size)
In short: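 NIH/3T3-derived 3T3Gli1-Luc cells carrying a stably integrated Gli1 response element–firefly luciferase reporter were plated, left 4 hr at 37 C, then given compounds in DMSO for 24 hr. Luminescence was read 30 min after adding luciferase reagent.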

[2] = qHTS assay to identify small molecule antagonists of the sonic hedgehog signaling (Shh) pathway (AID 1259369; calls by dose curve; further: nearly all actives have a fitted effect of over 45% in size)
In short: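 NIH/3T3-derived 3T3Gli1-Luc cells with stably integrated Gli1-Luc reporter were preincubated 4hr at 37 C, then given compounds in DMSO plus Shh conditioned medium and incubated 24hr. Firefly luciferase luminescence read after 30min reagent at room temperature.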

[3] = target: Estrogen receptor beta (Homo sapiens) (UniProt Q92731); experiment: qHTS assay to identify small molecule agonists of the estrogen receptor beta (ER-beta) signaling pathway (AID 1259377; active means well fitted activation curve with a large enough effect in the signal ratio in the repeat runs, not every such curve was filed as active; the % refers to the signal ratio)
Estrogen receptor beta (Homo sapiens), sequence (Q92731 whole entry, looked up): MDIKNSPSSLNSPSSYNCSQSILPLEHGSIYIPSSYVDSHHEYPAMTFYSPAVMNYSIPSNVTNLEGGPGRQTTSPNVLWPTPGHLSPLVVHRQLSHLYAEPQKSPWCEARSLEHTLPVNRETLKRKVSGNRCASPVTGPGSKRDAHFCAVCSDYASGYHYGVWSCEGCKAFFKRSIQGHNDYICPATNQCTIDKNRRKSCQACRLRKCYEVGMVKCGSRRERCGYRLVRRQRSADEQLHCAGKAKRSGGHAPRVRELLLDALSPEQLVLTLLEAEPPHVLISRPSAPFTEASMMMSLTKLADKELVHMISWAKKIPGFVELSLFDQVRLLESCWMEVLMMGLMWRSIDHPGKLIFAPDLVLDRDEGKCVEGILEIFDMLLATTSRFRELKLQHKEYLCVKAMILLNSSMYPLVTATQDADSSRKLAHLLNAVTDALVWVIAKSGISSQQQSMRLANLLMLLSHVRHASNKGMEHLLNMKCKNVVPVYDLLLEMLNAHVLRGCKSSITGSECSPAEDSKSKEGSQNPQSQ
In short: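 qHTS in ER-beta-UAS-bla HEK293T cells: 6 hr settling, then 16 hr compound at 37C, then LiveBLAzer substrate 2 h at RT before fluorescence reading.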

[4] = target: Estrogen receptor beta (Homo sapiens) (UniProt Q92731); experiment: qHTS assay to identify small molecule antagonists of the estrogen receptor beta (ER-beta) signaling pathway (AID 1259378; active means well fitted inhibition curve with a large enough effect in the signal ratio in the repeat runs, not every such curve was filed as active; the % refers to the signal ratio)
In short: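 ER-beta-UAS-bla HEK293T (GripTite) cells in 2% charcoal-stripped FBS medium were preincubated 6 hr at 37C, dosed with compound, then stimulated with 1 nM E2 (final) for 16 hr; beta-lactamase reporter read by B/G FRET fluorescence after 2 hr substrate loading.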

[5] = qHTS assay to identify small molecule agonists of the androgen receptor (AR) signaling pathway in the presence of an antagonist - cell viability counter screen (AID 1259379); further: series mostly up to about 92 µM; nearly all actives have a fitted effect of over 25% in size
In short: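 MDA-kb2 human breast carcinoma cells (stable MMTV-luciferase, AR/GR responsive) were seeded 3,000 cells/well, pre-incubated 5 hr at 37C without CO2, then given 3.0uM nilutamide and compounds at 15 concentrations for 16 hr. Viability was read by CellTiter-Fluor fluorescence.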

[6] = qHTS assay to identify small molecule agonists of the estrogen receptor beta (ER-beta) signaling pathway - cell viability counter screen (AID 1259380); further: nearly all actives have a fitted effect of over 30% in size
In short: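 ER-beta-UAS-bla HEK293T cells in medium with 2% charcoal-stripped FBS were preincubated 6 hr at 37C, dosed with compound in DMSO for 16 hr, then after the bla read, CellTiter-Glo was added for 30 min at room temperature; luminescence recorded.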

[7] = target: Androgen receptor (Homo sapiens) (UniProt P10275); experiment: qHTS assay to identify small molecule agonists of the androgen receptor (AR) signaling pathway in the presence of an antagonist (AID 1259381; calls by dose curve; further: nearly all actives have a fitted effect of over 15% in size)
Androgen receptor (Homo sapiens), sequence (P10275 whole entry, looked up): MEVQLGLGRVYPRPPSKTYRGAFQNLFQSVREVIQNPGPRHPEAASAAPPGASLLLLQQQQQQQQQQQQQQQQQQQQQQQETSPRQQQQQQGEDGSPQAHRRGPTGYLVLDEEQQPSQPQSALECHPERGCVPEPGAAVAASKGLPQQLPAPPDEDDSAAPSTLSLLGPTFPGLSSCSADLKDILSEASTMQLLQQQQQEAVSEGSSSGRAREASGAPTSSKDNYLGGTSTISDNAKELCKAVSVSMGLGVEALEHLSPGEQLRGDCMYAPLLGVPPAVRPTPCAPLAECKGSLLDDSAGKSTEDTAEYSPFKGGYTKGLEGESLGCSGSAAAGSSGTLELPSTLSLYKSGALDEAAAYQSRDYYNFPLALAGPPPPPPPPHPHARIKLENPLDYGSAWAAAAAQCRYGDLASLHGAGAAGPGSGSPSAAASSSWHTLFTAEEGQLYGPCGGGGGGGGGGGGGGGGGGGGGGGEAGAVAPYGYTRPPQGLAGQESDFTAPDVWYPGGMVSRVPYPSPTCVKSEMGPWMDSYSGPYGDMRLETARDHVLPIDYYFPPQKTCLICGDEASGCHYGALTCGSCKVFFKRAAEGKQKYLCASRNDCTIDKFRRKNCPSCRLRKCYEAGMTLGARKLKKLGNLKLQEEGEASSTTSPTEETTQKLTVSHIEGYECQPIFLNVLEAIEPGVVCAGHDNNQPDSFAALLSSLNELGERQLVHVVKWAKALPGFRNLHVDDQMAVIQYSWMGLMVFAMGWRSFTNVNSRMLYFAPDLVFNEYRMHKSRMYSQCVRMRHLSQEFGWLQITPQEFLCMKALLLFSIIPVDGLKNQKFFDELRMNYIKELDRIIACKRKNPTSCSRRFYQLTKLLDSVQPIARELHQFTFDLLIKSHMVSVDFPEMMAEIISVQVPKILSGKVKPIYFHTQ
In short: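 MDA-kb2 human breast carcinoma cells carrying an MMTV-luciferase reporter (AR- and GR-responsive) were treated with compounds at 15 concentrations plus 3.0uM final nilutamide for 16hr at 37C without CO2; luminescence was read after ONE-Glo addition.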

[8] = qHTS assay to identify small molecule antagonists of the estrogen receptor beta (ER-beta) signaling pathway - cell viability counter screen (AID 1259382); further: series mostly up to about 92 µM; nearly all actives have a fitted effect of over 55% in size
In short: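 ER-beta-UAS-bla HEK293T cells (2,000/well, 2% charcoal-stripped FBS) were pre-incubated 6 hr at 37C, then given compound plus 1nM final 17-beta-estradiol for 16 hr. Viability was read in the same wells by CellTiter-Glo luminescence after 30 min at room temperature.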

[9] = target: Estrogen receptor (Homo sapiens) (UniProt P03372); experiment: qHTS assay to identify small molecule agonists of the estrogen receptor alpha (ER-alpha) signaling pathway in the presence of an antagonist (AID 1259383; calls by dose curve; further: top concentration of the series differs between compounds; nearly all actives have a fitted effect of over 15% in size)
Estrogen receptor (Homo sapiens), sequence (P03372 whole entry, looked up): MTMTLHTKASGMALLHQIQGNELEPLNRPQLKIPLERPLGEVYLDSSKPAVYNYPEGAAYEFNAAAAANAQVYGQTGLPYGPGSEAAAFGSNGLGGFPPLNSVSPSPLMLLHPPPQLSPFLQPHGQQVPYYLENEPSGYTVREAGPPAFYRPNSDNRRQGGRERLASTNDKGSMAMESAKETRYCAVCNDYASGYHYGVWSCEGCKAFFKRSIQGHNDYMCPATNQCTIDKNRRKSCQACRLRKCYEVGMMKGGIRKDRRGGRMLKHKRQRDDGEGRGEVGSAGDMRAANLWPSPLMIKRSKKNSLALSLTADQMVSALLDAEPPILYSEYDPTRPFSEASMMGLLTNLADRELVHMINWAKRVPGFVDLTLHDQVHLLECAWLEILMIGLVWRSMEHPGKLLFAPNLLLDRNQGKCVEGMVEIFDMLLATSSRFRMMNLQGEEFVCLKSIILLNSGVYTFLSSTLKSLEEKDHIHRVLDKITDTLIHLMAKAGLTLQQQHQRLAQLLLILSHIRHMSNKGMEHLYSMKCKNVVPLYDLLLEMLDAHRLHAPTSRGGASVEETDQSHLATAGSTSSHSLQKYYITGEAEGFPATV
In short: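 VM7Luc4E2 cells (endogenous full-length ER-alpha, 4×ERE-luciferase) were precultured 5 days in phenol red-free medium with 10% charcoal-stripped FBS, given 10.0nM ICI-182,780 (final), then treated with compounds at 15 concentrations for 22hr at 37C; luminescence read with ONE-Glo.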

[10] = qHTS assay to identify small molecule agonists or antagonists of the thyroid stimulating hormone receptor (TSHR) signaling pathway - wild type cell line counter screen (AID 1259384; calls by dose curve)
In short: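 Wild-type HEK293 cells were plated 18 h at 37 C/5% CO2, pin-dosed with compound plus Ro20-1724 medium, held 30 min at room temperature, then given cAMP-d2 and anti-cAMP-cryptate; fluorescence was read after 1 h. Fifteen concentrations, triplicate.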

[11] = target: Thyrotropin receptor (Homo sapiens) (UniProt P16473); experiment: qHTS assay to identify small molecule antagonists of the thyroid stimulating hormone receptor (TSHR) signaling pathway (AID 1259385; calls by dose curve; further: nearly all actives have a fitted effect of over 20% in size)
Thyrotropin receptor (Homo sapiens), sequence (P16473 whole entry, looked up): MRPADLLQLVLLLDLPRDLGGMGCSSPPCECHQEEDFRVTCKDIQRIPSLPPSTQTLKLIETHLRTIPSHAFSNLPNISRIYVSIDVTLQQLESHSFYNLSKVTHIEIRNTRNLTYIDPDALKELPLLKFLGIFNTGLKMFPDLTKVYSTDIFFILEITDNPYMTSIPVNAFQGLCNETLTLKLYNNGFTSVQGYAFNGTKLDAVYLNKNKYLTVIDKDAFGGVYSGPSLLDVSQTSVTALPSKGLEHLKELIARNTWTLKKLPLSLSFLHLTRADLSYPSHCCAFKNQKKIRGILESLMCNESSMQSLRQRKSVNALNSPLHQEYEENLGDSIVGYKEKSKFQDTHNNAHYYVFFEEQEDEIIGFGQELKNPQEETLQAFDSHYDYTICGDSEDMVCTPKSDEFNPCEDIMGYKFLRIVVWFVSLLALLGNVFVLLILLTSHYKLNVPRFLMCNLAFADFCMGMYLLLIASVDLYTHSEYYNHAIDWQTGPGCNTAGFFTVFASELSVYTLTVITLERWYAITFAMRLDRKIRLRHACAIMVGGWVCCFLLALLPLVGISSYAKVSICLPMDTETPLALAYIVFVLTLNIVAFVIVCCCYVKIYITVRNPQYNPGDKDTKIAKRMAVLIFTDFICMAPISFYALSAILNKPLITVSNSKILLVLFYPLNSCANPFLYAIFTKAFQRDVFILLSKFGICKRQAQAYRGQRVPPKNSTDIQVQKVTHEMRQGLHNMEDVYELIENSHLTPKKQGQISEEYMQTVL
In short: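 TSHR-HEK293 cells were plated and held 18 h at 37C/5% CO2, then given compound plus Ro20-1724 and stimulated with TSH at 1.5 ng/mL final. After 30 min at room temperature, cAMP was detected with cAMP-d2/anti-cAMP-cryptate (1 h) by fluorescence.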

[12] = qHTS assay to identify small molecule agonists of the estrogen receptor alpha (ER-alpha) signaling pathway in the presence of an antagonist - cell viability counter screen (AID 1259386);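 further: series mostly up to about 92 µM; cells exposed to compounds for 22 h at 37 °C before the viability read; nearly all actives have a fitted effect of over 30% in size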
In short: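 VM7Luc4E2 cells (endogenous full-length ER-alpha, 4×ERE-luciferase) were held 5 days in phenol red-free medium with 10% charcoal-stripped FBS, plated, then given 10.0nM ICI-182,780 and compounds at 15 concentrations for 22hr at 37C; viability read by CellTiter-Fluor fluorescence.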

[13] = target: Progesterone receptor (Homo sapiens) (UniProt P06401); experiment: qHTS assay to identify small molecule agonists of the progesterone receptor (PR) signaling pathway (AID 1346784; calls by dose curve; further: nearly all actives have a fitted effect of over 30% in size)
Progesterone receptor (Homo sapiens), sequence (P06401 whole entry, looked up): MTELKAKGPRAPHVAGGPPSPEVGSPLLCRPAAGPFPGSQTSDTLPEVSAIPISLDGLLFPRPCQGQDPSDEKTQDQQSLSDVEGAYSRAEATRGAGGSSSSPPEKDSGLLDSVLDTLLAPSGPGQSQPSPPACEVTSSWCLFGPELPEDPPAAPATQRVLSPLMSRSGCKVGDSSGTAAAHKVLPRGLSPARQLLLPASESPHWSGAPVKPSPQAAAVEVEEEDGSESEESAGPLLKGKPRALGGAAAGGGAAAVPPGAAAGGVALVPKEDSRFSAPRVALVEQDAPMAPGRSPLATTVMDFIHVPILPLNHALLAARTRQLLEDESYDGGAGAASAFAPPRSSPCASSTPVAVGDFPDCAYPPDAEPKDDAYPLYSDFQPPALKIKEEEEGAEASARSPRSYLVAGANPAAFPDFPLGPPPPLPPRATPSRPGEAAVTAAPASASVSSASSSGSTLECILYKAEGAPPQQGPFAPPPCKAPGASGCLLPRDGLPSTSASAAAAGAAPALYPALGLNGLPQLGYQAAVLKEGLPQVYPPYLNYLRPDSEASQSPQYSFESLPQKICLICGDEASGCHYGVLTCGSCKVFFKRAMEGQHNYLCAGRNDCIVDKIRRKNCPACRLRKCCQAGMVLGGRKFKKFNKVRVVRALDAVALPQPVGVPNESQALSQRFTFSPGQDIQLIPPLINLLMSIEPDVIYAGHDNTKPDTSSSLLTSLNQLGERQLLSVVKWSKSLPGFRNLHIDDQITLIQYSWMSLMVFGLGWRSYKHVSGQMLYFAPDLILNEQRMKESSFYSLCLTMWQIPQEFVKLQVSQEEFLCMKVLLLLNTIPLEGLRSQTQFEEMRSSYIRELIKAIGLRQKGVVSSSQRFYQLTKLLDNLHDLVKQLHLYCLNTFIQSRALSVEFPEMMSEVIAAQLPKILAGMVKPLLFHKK
In short: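 Fluorescence from LiveBLAzer B/G FRET substrate cleavage (2 hr, RT) reported PR activation in PR-UAS-bla HEK 293T cells treated 16 hr at 37C/5% CO2 with compounds; medium contained 2% charcoal-stripped FBS.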

[14] = target: Progesterone receptor (Homo sapiens) (UniProt P06401); experiment: qHTS assay to identify small molecule antagonists of the progesterone receptor (PR) signaling pathway (AID 1346795; active means well fitted inhibition curve with a large enough effect in the signal ratio in the repeat runs, not every such curve was filed as active; the % refers to the signal ratio)
In short: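 Fluorescence intensity measured 2 hr after adding beta-lactamase FRET substrate to PR-UAS-bla HEK293T cells that had been co-treated 16 hr with compound and 1 nM R5020 (final concentration) in 2% charcoal-stripped FBS.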

[15] = qHTS assay to identify small molecule antagonists of the progesterone receptor (PR) signaling pathway - cell viability counter screen (AID 1346798); further: series mostly up to about 92 µM; nearly all actives have a fitted effect of over 50% in size
In short: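 CellTiter-Glo luminescence; PR-UAS-bla HEK293T, 3,000 cells/well; compound + R5020, 16 hr, 37C/5% CO2; 30 min RT before read.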

[16] = qHTS assay to identify small molecule agonists of the progesterone receptor (PR) signaling pathway - cell viability counter screen (AID 1346799; calls by dose curve; further: nearly all actives have a fitted effect of over 45% in size)
In short: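 In parallel with the beta-lactamase readout, cytotoxicity toward PR-UAS-bla HEK293T cells was measured by CellTiter-Glo luminescence following 16 hr compound incubation in 2% charcoal-stripped FBS medium.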

[17] = qHTS assay to identify small molecule antagonists of the TGF-beta/Smad signaling pathway - cell viability counter screen (AID 1346824); further: nearly all actives have a fitted effect of over 50% in size
In short: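 SBE-bla HEK 293T cells were plated overnight at 37 C, then given compounds in DMSO plus TGF-beta1 (added as 0.25 ng/mL solution) for 5 hr. After the bla read, CellTiter-Glo was added to the same wells and luminescence read after 30 min at room temperature.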

[18] = qHTS assay to identify small molecule agonists of the TGF-beta/Smad signaling pathway - cell viability counter screen (AID 1346829); further: top concentration of the series differs between compounds; nearly all actives have a fitted effect of over 45% in size
In short: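 HEK 293T SBE-bla line, 5 hr compound exposure at 37 C, multiplexed CellTiter-Glo viability read by luminescence.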

[19] = qHTS assay to identify small molecule agonists of the TGF-beta/Smad signaling pathway (AID 1346859; active means well fitted activation curve with a large enough effect in the signal ratio in the repeat runs, not every such curve was filed as active; the % refers to the signal ratio; further: series mostly up to about 77 µM)
In short: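 After overnight seeding, SBE-bla HEK 293T cells are dosed with compounds in DMSO and kept 5 hr at 37 C, 5% CO2. LiveBLAzer-type FRET substrate is then applied for 2 hr at room temperature.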

[20] = target: Thyrotropin-releasing hormone receptor (Homo sapiens) (UniProt P34981); experiment: qHTS assay to identify small molecule antagonists of the thyrotropin-releasing hormone receptor (TRHR) signaling pathway (AID 1346877; active means well fitted inhibition curve with a large enough effect in the repeat runs, not every such curve was filed as active; further: series mostly up to about 51 µM)
Thyrotropin-releasing hormone receptor (Homo sapiens), sequence (P34981 whole entry, looked up): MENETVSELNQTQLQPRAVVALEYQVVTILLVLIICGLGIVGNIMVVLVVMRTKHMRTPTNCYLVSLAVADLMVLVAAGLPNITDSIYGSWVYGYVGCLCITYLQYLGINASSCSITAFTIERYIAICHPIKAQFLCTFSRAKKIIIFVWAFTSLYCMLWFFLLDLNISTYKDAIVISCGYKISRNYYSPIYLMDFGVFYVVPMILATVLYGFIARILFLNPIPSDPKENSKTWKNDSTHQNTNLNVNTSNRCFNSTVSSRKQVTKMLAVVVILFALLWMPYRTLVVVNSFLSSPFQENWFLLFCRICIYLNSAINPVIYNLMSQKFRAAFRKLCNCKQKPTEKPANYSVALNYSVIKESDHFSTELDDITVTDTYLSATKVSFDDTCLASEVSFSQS
In short: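 TRHR-expressing HEK293 cells were seeded, cultured 18 h at 37 °C, then loaded with calcium dye for 2 h. Compounds were pre-incubated 5 min at room temperature before 1 nM TRH (final) was added, and kinetic fluorescence was recorded for 3 min.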

Measured: Potency

C[N+](C)(C)CCCl
inactive: all assays above

O=Cc1ccc2c(c1)OCO2
not listed: [7] | [9]
inactive: all other assays above

c1ccc(C2CC2)c(OCC2=NCCN2)c1
not listed: [10]
inactive: all other assays above

ClCCCCBr
not listed: [7] | [9] | [16]
inactive: all other assays above

CC1C(=O)C[C@]2(C(C)C)C[C@H]12 (stereo partly drawn)
not listed: [7] | [9] | [20]
inactive: all other assays above

ClCc1cccc(Cl)c1
inactive: all assays above

CC1(C)[C@H](C=C(Cl)Cl)[C@@H]1C(=O)O[C@@H](C#N)c1cccc(Oc2ccccc2)c1
not listed: [7] | [14] | [16]
inactive: all other assays above
